According to PubChem BioAssay (NCATS):
Records with an inconclusive call do not appear. Where a call stands in place of a potency, no number is given. The source made the active and inactive calls. The call rests on the fitted dose curve; in most records, active means well fitted inhibition curve with a large enough effect; inconclusive means small, poorly fitted or top-dose-only effect; inactive means flat fitted curve, though single readings scatter.

Tested on: PC49
Experiment: qHTS profiling for inhibitors of Plasmodium falciparum proliferation (AID 504749); further: nearly all actives have a fitted effect of over 60% in size
Details: P. falciparum in erythrocytes, SYBR Green DNA, 72 h; series mostly up to 28.7 µM
In short: (§1)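 P. falciparum-infected erythrocytes (0.3% parasitemia, 2.5% hematocrit) incubated with compound 72 h at 37 C, 5% CO2. Parasite DNA detected by SYBR Green after lysis, overnight at room temperature; normalised to 0.29 uM artemisinin and DMSO.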
Potency means the concentration at half of the fitted maximal effect.

| Structure (SMILES) | Potency |
| --- | --- |
| CCCCC(CC)COS(=O)(=O)O (stereo not given) | inactive |
| CC1(O)CCC(C(C)(C)O)CC1 (stereo not given) | inactive |
| CCCCCCOC(=O)c1cccnc1 | inactive |
| FC(F)(F)COCC(F)(F)F | inactive |
| CCCCCCCCCCCC(=O)N(CCO)CCO | inactive |
| O=P(O)(O)OC[C@H]1O[C@](O)(COP(=O)(O)O)[C@@H](O)[C@@H]1O | inactive |
| COc1cc(S(C)=O)ccc1-c1nc2ncccc2[nH]1 (stereo not given) | inactive |
| O=c1[nH]c(=O)n([C@H]2C[C@H](O)[C@@H](CO)O2)cc1/C=C/Br | inactive |
| CC(=O)[C@H]1CC[C@H]2[C@@H]3C=CC4=CC(=O)CC[C@@]4(C)[C@H]3CC[C@]12C | inactive |
| NC(N)=O | inactive |
| CCC(C(=O)NC(N)=O)c1ccccc1 (stereo not given) | inactive |
| CC(CCc1ccc(O)cc1)NCC(O)c1ccc(O)cc1 (stereo not given) | inactive |
| Nc1nccs1 | inactive |
| NC(=S)NS(=O)(=O)c1ccc(N)cc1 | inactive |
| O=C(OCc1ccccc1)c1ccc(O)cc1 | inactive |
| CC1C(=O)CC2C3(C)CCC2(C(C)C(=O)O)C(=O)C13 (stereo not given) | inactive |
| O=C(NNCS(=O)(=O)O)c1ccncc1 | inactive |
| CC(=O)Nc1ccc(OC(C)=O)cc1 | inactive |
| CC/C(=C(/CC)c1ccc(OP(=O)(O)O)cc1)c1ccc(OP(=O)(O)O)cc1 | inactive |
| OC[C@H]1O[C@@](CO)(O[C@H]2O[C@H](CO)[C@@H](O)[C@H](O)[C@H]2O)[C@@H](O)[C@@H]1O | inactive |

| Structure (SMILES) | Potency |
| --- | --- |
| [O-][N+](=Nc1ccccc1)c1ccccc1 | inactive |
| NC(=O)[C@H]1O[C@@H](O)[C@H](O)[C@@H](O)[C@@H]1O | inactive |
| CC(C)CCC[C@@H](C)[C@H]1CC[C@H]2[C@@H]3CC[C@@H]4C[C@H](O)CC[C@]4(C)[C@H]3CC[C@]12C | inactive |
| ClC(Cl)Cl | inactive |
| FC(F)(F)C(F)(F)C(F)(F)C(F)(F)C(F)(F)F | inactive |
| CC(CC=O)CCCC(C)(C)O (stereo not given) | inactive |
| CC(C)[C@H](N)C(=O)OCC(CO)OCn1cnc2c(=O)[nH]c(N)nc21 (stereo not given in full) | inactive |
| CC(C)CCC[C@@H](C)[C@H]1CC[C@H]2[C@@H]3CC=C4C[C@@H](O)CC[C@]4(C)[C@H]3CC[C@]12C | inactive |
| CC(C)c1ncc([N+](=O)[O-])n1C | inactive |
| CCCc1ccc(C(=O)O)cc1 | inactive |
| C=CC(=O)O | inactive |
| COC(=O)CC[C@H](N)C(=O)O | inactive |
| CN1C(=O)C[C@@H](C(=O)N[C@@H](Cc2cnc[nH]2)C(=O)N2CCC[C@H]2C(N)=O)NC1=O | inactive |
| Cc1ncc(C[n+]2csc(CCOP(=O)(O)O)c2C)c(N)n1 | inactive |
| O=C(O)COc1ccccc1/C=N/NC(=O)c1ccncc1 | inactive |
| O=C(/C=C/c1cccc(F)c1)NC1CC1 | inactive |
| CC(C)(Oc1ccc(C2CCCc3ccccc32)cc1)C(=O)O (stereo not given) | inactive |
| O=C(O)[C@H]1C(=CCO)O[C@H]2CC(=O)N12 | inactive |
| CN=C1C=CC(=C(c2ccc(N(C)C)cc2)c2ccc(N(C)C)cc2)C=C1 | 1410 nM (active) |
| CO | inactive |

Tested on: SC27B
Experiment: as above
Details: P. falciparum in erythrocytes, SYBR Green DNA, 72 h; series mostly up to 28.7 µM
In short: as §1

| Structure (SMILES) | Potency |
| --- | --- |
| CCCCC(CC)COS(=O)(=O)O (stereo not given) | inactive |
| CC1(O)CCC(C(C)(C)O)CC1 (stereo not given) | inactive |
| CCCCCCOC(=O)c1cccnc1 | inactive |
| FC(F)(F)COCC(F)(F)F | inactive |
| CCCCCCCCCCCC(=O)N(CCO)CCO | inactive |
| O=P(O)(O)OC[C@H]1O[C@](O)(COP(=O)(O)O)[C@@H](O)[C@@H]1O | inactive |
| COc1cc(S(C)=O)ccc1-c1nc2ncccc2[nH]1 (stereo not given) | inactive |
| O=c1[nH]c(=O)n([C@H]2C[C@H](O)[C@@H](CO)O2)cc1/C=C/Br | inactive |
| CC(=O)[C@H]1CC[C@H]2[C@@H]3C=CC4=CC(=O)CC[C@@]4(C)[C@H]3CC[C@]12C | inactive |
| NC(N)=O | inactive |
| CCC(C(=O)NC(N)=O)c1ccccc1 (stereo not given) | inactive |
| CC(CCc1ccc(O)cc1)NCC(O)c1ccc(O)cc1 (stereo not given) | inactive |
| Nc1nccs1 | inactive |
| NC(=S)NS(=O)(=O)c1ccc(N)cc1 | inactive |
| O=C(OCc1ccccc1)c1ccc(O)cc1 | inactive |
| CC1C(=O)CC2C3(C)CCC2(C(C)C(=O)O)C(=O)C13 (stereo not given) | inactive |
| O=C(NNCS(=O)(=O)O)c1ccncc1 | inactive |
| CC(=O)Nc1ccc(OC(C)=O)cc1 | inactive |
| CC/C(=C(/CC)c1ccc(OP(=O)(O)O)cc1)c1ccc(OP(=O)(O)O)cc1 | inactive |
| OC[C@H]1O[C@@](CO)(O[C@H]2O[C@H](CO)[C@@H](O)[C@H](O)[C@H]2O)[C@@H](O)[C@@H]1O | inactive |

| Structure (SMILES) | Potency |
| --- | --- |
| [O-][N+](=Nc1ccccc1)c1ccccc1 | inactive |
| NC(=O)[C@H]1O[C@@H](O)[C@H](O)[C@@H](O)[C@@H]1O | inactive |
| CC(C)CCC[C@@H](C)[C@H]1CC[C@H]2[C@@H]3CC[C@@H]4C[C@H](O)CC[C@]4(C)[C@H]3CC[C@]12C | inactive |
| ClC(Cl)Cl | inactive |
| FC(F)(F)C(F)(F)C(F)(F)C(F)(F)C(F)(F)F | inactive |
| CC(CC=O)CCCC(C)(C)O (stereo not given) | inactive |
| CC(C)[C@H](N)C(=O)OCC(CO)OCn1cnc2c(=O)[nH]c(N)nc21 (stereo not given in full) | inactive |
| CC(C)CCC[C@@H](C)[C@H]1CC[C@H]2[C@@H]3CC=C4C[C@@H](O)CC[C@]4(C)[C@H]3CC[C@]12C | inactive |
| CC(C)c1ncc([N+](=O)[O-])n1C | inactive |
| CCCc1ccc(C(=O)O)cc1 | inactive |
| C=CC(=O)O | inactive |
| COC(=O)CC[C@H](N)C(=O)O | inactive |
| CN1C(=O)C[C@@H](C(=O)N[C@@H](Cc2cnc[nH]2)C(=O)N2CCC[C@H]2C(N)=O)NC1=O | inactive |
| Cc1ncc(C[n+]2csc(CCOP(=O)(O)O)c2C)c(N)n1 | inactive |
| O=C(O)COc1ccccc1/C=N/NC(=O)c1ccncc1 | inactive |
| O=C(/C=C/c1cccc(F)c1)NC1CC1 | inactive |
| CC(C)(Oc1ccc(C2CCCc3ccccc32)cc1)C(=O)O (stereo not given) | inactive |
| O=C(O)[C@H]1C(=CCO)O[C@H]2CC(=O)N12 | inactive |
| CN=C1C=CC(=C(c2ccc(N(C)C)cc2)c2ccc(N(C)C)cc2)C=C1 | 1000 nM (active) |
| CO | inactive |
